# Experimental data: the supplement of paper PMC10037445
# In all, about 2,900 compounds were measured (“NF-kB SEAP reporter activity, fold change vs agonist alone”: median about 0.99, highest 2% from about 2.6 on). This is one part of a sample in which the highest values are shown more often than they occur.
# Tests used:
# [1] = system: RAW-Dual; experiment: NF-kB SEAP reporter activity, fold change vs agonist alone; higher = enhanced NF-kB activity; conditions: library stock concentration (final ~1000-fold dilution): 10 mM
# Method in brief: (§1)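 After 50 nL of library stock was delivered by pin tool to RAW-Dual macrophages (50,000 cells/well, DMEM, 384-well plates), a PRR agonist was added 1 h later and the plates were kept at 37 °C, 5% CO2. Twenty hours later, IRF was read from supernatant by QuantiLuc luminescence and NF-κB by QuantiBlue absorbance at 620 nm. Reporter activity is stated as fold change over agonist-alone wells. Wells with IncuCyte confluency under 70% of agonist controls in both mask sets were counted as cytotoxic.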
# [2] = system: RAW-Dual; experiment: NF-kB SEAP reporter activity, fold change vs agonist alone; cytotoxicity flag (confluency mask): not cytotoxic; higher = enhanced NF-kB activity
# Method in brief: as §1
# [3] = system: RAW-Dual; experiment: NF-kB SEAP reporter activity, fold change vs agonist alone; cytotoxicity flag (confluency mask): cytotoxic (confluency <70% of control); higher = enhanced NF-kB activity
# Method in brief: as §1
# [4] = cytotoxicity flag (confluency mask): not cytotoxic, agonist: Imiquimod (TLR7) […]
# [5] = cytotoxicity flag (confluency mask): not cytotoxic, agonist: MPLA (TLR4) […]
# [6] = agonist: ODN 1826 (TLR9) 0.5 ug/mL
# [7] = agonist: Pam2CSK4 (TLR2/6) 0.1 ug/mL
# [8] = agonist: Pam3CSK4 (TLR2/1) 0.1 ug/mL
smiles,measurement,setting,value
Cl.Nc1ccn(C2OC(CO)C(O)C2O)c(=O)n1 (configuration not stated),NF-kB SEAP reporter activity,[1]; [4],1.72
same,NF-kB SEAP reporter activity,[1]; [5],1.42
C=C1CC[C@@H]2[C@](C)(CO)[C@H](O)CC[C@@]2(C)[C@@H]1/C=C/C1=CCOC1=O,NF-kB SEAP reporter activity,[1]; [4],0.706
same,NF-kB SEAP reporter activity,[1]; [5],0.901
C=C1CC[C@@H]2[C@](C)(CO)[C@H](O)CC[C@@]2(C)[C@@H]1/C=C/C1=CCOC1=O (library stock concentration (final ~1000-fold dilution): 10 mM),NF-kB SEAP reporter activity,[2]; agonist: LPS (TLR4) 0.1 ug/mL,0.755
same,NF-kB SEAP reporter activity,[2]; [6],0.721
same,NF-kB SEAP reporter activity,[2]; [7],0.5
same,NF-kB SEAP reporter activity,[2]; [8],0.597
Cl.Cl.O=c1cc(CN2CCOCC2)occ1OCCCCCSc1ccnc2cc(C(F)(F)F)ccc12,NF-kB SEAP reporter activity,"[1]; cytotoxicity flag (confluency mask): cytotoxic (confluency <70% of control), agonist: Imiquimod (TLR7) […]",0.953
same,NF-kB SEAP reporter activity,"[1]; cytotoxicity flag (confluency mask): cytotoxic (confluency <70% of control), agonist: MPLA (TLR4) […]",0.895
Cl.Cl.O=c1cc(CN2CCOCC2)occ1OCCCCCSc1ccnc2cc(C(F)(F)F)ccc12 (library stock concentration (final ~1000-fold dilution): 10 mM),NF-kB SEAP reporter activity,[3]; agonist: LPS (TLR4) 0.1 ug/mL,0.81
same,NF-kB SEAP reporter activity,[3]; [6],0.603
same,NF-kB SEAP reporter activity,[3]; [7],0.59
same,NF-kB SEAP reporter activity,[3]; [8],0.529
Fc1ccc(CNc2ncnc3ccc(F)cc23)cc1 (library stock concentration (final ~1000-fold dilution): 10 mM),NF-kB SEAP reporter activity,[2]; agonist: LPS (TLR4) 0.1 ug/mL,2.47
same,NF-kB SEAP reporter activity,[2]; [6],1.19
same,NF-kB SEAP reporter activity,[2]; [7],1.06
same,NF-kB SEAP reporter activity,[2]; [8],1.25
Nc1ncnc2[nH]nc(Nc3ccc(F)cc3)c12 (library stock concentration (final ~1000-fold dilution): 10 mM),NF-kB SEAP reporter activity,[2]; agonist: LPS (TLR4) 0.1 ug/mL,6.5
same,NF-kB SEAP reporter activity,[2]; [6],1.43
same,NF-kB SEAP reporter activity,[2]; [7],0.872
same,NF-kB SEAP reporter activity,[2]; [8],1.26
Nc1ncnc2[nH]nc(Nc3ccc(F)cc3)c12,NF-kB SEAP reporter activity,[1]; [4],1.13
same,NF-kB SEAP reporter activity,[1]; [5],2.6
Fc1ccc(CNc2ncnc3ccc(F)cc23)cc1,NF-kB SEAP reporter activity,[1]; [4],0.988
same,NF-kB SEAP reporter activity,[1]; [5],1.47
COc1cc2c(cc1Cc1cccc(Cl)c1F)c(=O)c(C(=O)O)cn2C(CO)C(C)C (configuration not stated) (library stock concentration (final ~1000-fold dilution): 10 mM),NF-kB SEAP reporter activity,[2]; agonist: LPS (TLR4) 0.1 ug/mL,1.45
same,NF-kB SEAP reporter activity,[2]; [6],1.08
same,NF-kB SEAP reporter activity,[2]; [7],0.664
same,NF-kB SEAP reporter activity,[2]; [8],0.625
COc1cc2c(cc1Cc1cccc(Cl)c1F)c(=O)c(C(=O)O)cn2C(CO)C(C)C (configuration not stated),NF-kB SEAP reporter activity,[1]; [4],1.06
same,NF-kB SEAP reporter activity,[1]; [5],1.17
O=C1c2ccc(O)cc2C(=O)c2ccc(O)cc21 (library stock concentration (final ~1000-fold dilution): 10 mM),NF-kB SEAP reporter activity,[2]; agonist: LPS (TLR4) 0.1 ug/mL,1.38
same,NF-kB SEAP reporter activity,[2]; [6],1.04
same,NF-kB SEAP reporter activity,[2]; [7],1.32
same,NF-kB SEAP reporter activity,[2]; [8],1.16
O=C1c2ccc(O)cc2C(=O)c2ccc(O)cc21,NF-kB SEAP reporter activity,[1]; [5],1.26
